In the library only some 4.6% were active in any assay of this set; here they are far more common.
TexasRed fluor: Texas Red fluorescence interference in TRb-SRC2 counter-screen. TRb/SRC2 Texas Red total fluorescence interference. Potency, µM (top dose mostly 106 µM). 0.29% of 280,000 active; active = well fitted curve in either direction with a large enough effect; inconclusive = small, poorly fitted or top-dose-only effect
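Human TRb ligand-binding domain at 0.6 uM with 20 nM Texas Red SRC2 peptide in Tris buffer containing 1 uM T3 and 5% DMSO, incubated with compound 5 h at ambient temperature. Total fluorescence (555/632 nm) calculated as parallel + 2 × perpendicular.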
TRb SRC2 PPI: TRbeta-SRC2 interaction inhibition. P10828. TRbeta-SRC2 peptide binding, fluorescence polarization; receptor liganded with 1 µM T3. Potency, µM (doses to about 106 µM), usual class: inhibitors. 0.065% of 280,000 active. AID 1469; note: nearly all actives have a fitted effect of over 50% in size
Target sequence (P10828 whole entry, looked up): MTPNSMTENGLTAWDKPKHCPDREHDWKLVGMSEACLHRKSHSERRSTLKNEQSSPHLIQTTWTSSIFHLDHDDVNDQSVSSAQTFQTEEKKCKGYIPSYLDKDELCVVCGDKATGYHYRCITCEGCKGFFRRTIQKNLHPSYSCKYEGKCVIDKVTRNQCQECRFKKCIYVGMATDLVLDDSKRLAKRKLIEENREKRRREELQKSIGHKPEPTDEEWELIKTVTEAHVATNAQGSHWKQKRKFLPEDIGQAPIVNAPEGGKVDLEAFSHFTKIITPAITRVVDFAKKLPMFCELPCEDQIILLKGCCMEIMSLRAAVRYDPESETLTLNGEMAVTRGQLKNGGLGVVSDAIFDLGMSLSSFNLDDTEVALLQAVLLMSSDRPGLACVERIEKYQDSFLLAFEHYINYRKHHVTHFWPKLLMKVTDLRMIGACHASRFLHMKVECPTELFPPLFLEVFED
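Fluorescence polarization of 20 nM Texas Red SRC2 peptide with 0.6 uM human TRb ligand-binding domain, in Tris buffer with 1uM T3 and 5% DMSO. Incubated 5 hr ambient; normalized to unbound and bound controls.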
PNC assembly inh: perinucleolar compartment assembly inhibition. AID 2417. activity change (PNC), negative = inhibition, % at 10 µM. PC3M PTB-GFP, PNC prevalence imaging, 16 h; stronger effect = lower value. 3.1% of 140,000 active;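 active = readout at or below -70, meaning at least 70% loss of cells showing the perinucleolar compartment, a nuclear body marking cancer cells; inconclusive = readout between -30 and a set limit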
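Compounds are pinned in duplicate onto adhered PC3M cells stably expressing GFP-tagged PTB and incubated 16 h at 37 C. Cells are then fixed, nuclei stained with Hoechst, and PNC-positive cells counted.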
Tau fluor counter: counter-screen for tau fibril formation inhibitors. 0.93% of 280,000 active. tau K18 P301L Alexa594 fluorescence, heparin fibrillization. Potency, µM (highest dose often 57.7 µM). AID 1463; note: nearly all actives have a fitted effect of over 55% in size
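Human K18 P301L tau (15 uM unlabeled plus 0.24 uM Alexa 594-labeled, final) in 100 mM sodium acetate pH 7 was mixed with compound and 20 uM heparin and incubated 6 hr at 37 C.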
Tau FP inhib: inhibitors of human tau fibril formation; P10636; K18 P301L tau heparin fibrillization, Alexa594 FP, 6 h; Potency, µM (top dose mostly 57.7 µM), most hits filed as inhibitors; 0.39% of 280,000 active; AID 1468; note: nearly all actives have a fitted effect of over 55% in size
Target sequence (P10636 561-689 P618L limits assumed): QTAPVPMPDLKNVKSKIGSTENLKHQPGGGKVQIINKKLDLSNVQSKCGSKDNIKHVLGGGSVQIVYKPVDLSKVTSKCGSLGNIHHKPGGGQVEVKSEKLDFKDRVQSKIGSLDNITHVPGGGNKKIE
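Heparin (20 uM) drove fibril formation of recombinant tau K18 P301L, 15 uM unlabeled with 0.24 uM Alexa 594 label, for 6 hr at 37 C in 100 mM sodium acetate pH 7. Fluorescence polarization (555/632 nm) read 1 hr after 30 uM ThT.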
Tau ThT inhib: blocks human tau fibril formation measured by thioflavin T. AID 1460. Potency, µM (series often up to 57.4 µM), most hits filed as inhibitors. recombinant tau K18 P301L (four-repeat tau fragment), heparin-induced fibrillization, ThT fluorescence. 2.1% of 270,000 active; note: nearly all actives have a fitted effect of over 55% in size
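Tau K18 P301L fragment (15 uM unlabeled plus 0.24 uM Alexa 594-labeled) in 100 mM sodium acetate pH 7 with compound, fibrillization induced by 20 uM heparin for 6 hr at 37 C. Thioflavin T (30 uM) added, fluorescence read after 1 hr (ex 450, em 510 nm).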
Numbers stand for hits; [ ] = another dose, or the depositor's remark. Unless noted, calls come from the whole dose curve; as a rule, active = well fitted curve in the direction sought with a large enough effect; inconclusive = small, poorly fitted or top-dose-only effect, or another doubt; inactive = no such curve, though single readings can be large; an effect the other way counts as inactive or inconclusive.

For Cc1cc(C)n(CCc2nc(-c3ccco3)cs2)n1 the results were TexasRed fluor inactive, TRb SRC2 PPI inactive, PNC assembly inh inactive, Tau fluor counter inactive, Tau FP inhib inconclusive and Tau ThT inhib 35.5µM.
For CCOc1ccc(S(=O)(=O)NCCc2sc(-c3ccc(C)cc3)nc2C)cc1 the results were TexasRed fluor inactive, TRb SRC2 PPI inactive, Tau fluor counter inactive, Tau FP inhib inactive and Tau ThT inhib inactive.
Cc1c(C)c2cc(Cl)c(OCc3nn[nH]n3)cc2oc1=O was read as TexasRed fluor inactive, TRb SRC2 PPI inactive, PNC assembly inh -122, Tau fluor counter inactive, Tau FP inhib inactive and Tau ThT inhib inactive.
Screening COc1cc(OC)c2cc(C(=O)N/N=C/c3cccc(OC)c3O)[nH]c2c1 returned TexasRed fluor inactive, TRb SRC2 PPI inactive, Tau fluor counter inconclusive, Tau FP inhib inconclusive and Tau ThT inhib 5µM.
Cc1cc(C)cc(-n2c(C)cc(C=C(C#N)C#N)c2C)c1 was read as TexasRed fluor inactive, TRb SRC2 PPI inactive, PNC assembly inh inactive, Tau fluor counter inactive, Tau FP inhib inactive and Tau ThT inhib inconclusive.
NC(=O)c1nn(-c2cccc(Cl)c2)c(=O)cc1O was read as TexasRed fluor inactive, TRb SRC2 PPI inactive, PNC assembly inh -100, Tau fluor counter inactive, Tau FP inhib inactive and Tau ThT inhib inactive.
O=C(CN1CCC(O)(c2ccc3c(c2)OCO3)CC1)NC1CCCCC1 was read as TexasRed fluor inactive, TRb SRC2 PPI inactive, Tau fluor counter inactive, Tau FP inhib inactive and Tau ThT inhib inactive.
For CCOC(=O)c1c(NC(=O)/C=C/c2ccc(OCC)cc2)sc2c1CCCC2 the results were TexasRed fluor inactive, TRb SRC2 PPI inactive, Tau fluor counter inactive, Tau FP inhib inactive and Tau ThT inhib inactive.
O=C(CN1CCC(O)(c2ccc3c(c2)OCO3)CC1)OC1CCCCC1 was read as TexasRed fluor inactive, TRb SRC2 PPI inactive, PNC assembly inh -84, Tau fluor counter inactive, Tau FP inhib inactive and Tau ThT inhib inactive.
O=C(Cc1cc(=O)[nH][nH]1)N/N=C/C=C/c1ccccc1 was read as TexasRed fluor inactive, TRb SRC2 PPI inactive, PNC assembly inh inconclusive, Tau fluor counter inactive, Tau FP inhib inconclusive and Tau ThT inhib 13µM.
For C=CCN(c1ccccc1OC)S(=O)(=O)c1cccc(C(=O)OCC(=O)c2c[nH]c3ccccc23)c1 the results were TexasRed fluor inactive, TRb SRC2 PPI inactive, PNC assembly inh inactive, Tau fluor counter inconclusive, Tau FP inhib 16µM and Tau ThT inhib inactive.
Screening O=S(=O)(Nn1c(O)c(C=C2N=c3ccccc3=N2)sc1=S)c1ccccc1 returned TexasRed fluor inactive, TRb SRC2 PPI inactive, Tau fluor counter inconclusive, Tau FP inhib inactive and Tau ThT inhib 11µM.
`CCOc1cnc(-c2ccccc2F)o1` gave TexasRed fluor inactive, TRb SRC2 PPI inactive, Tau fluor counter inactive, Tau FP inhib inactive and Tau ThT inhib inactive.
CCN(CC)CCOCCOC(=O)C1(c2ccccc2)CCCC1 was read as TexasRed fluor inactive, TRb SRC2 PPI inconclusive, Tau fluor counter inactive, Tau FP inhib inactive and Tau ThT inhib inactive.
Screening CCC(=O)Nc1ccc(C(=O)NNC(=O)c2ccc([N+](=O)[O-])cc2)cc1 returned TexasRed fluor inactive, TRb SRC2 PPI inactive, Tau fluor counter inactive, Tau FP inhib inactive and Tau ThT inhib inactive.
For CC1CCN(C(=O)c2cc(F)c(F)cc2Cl)CC1 the results were TexasRed fluor inactive, TRb SRC2 PPI inactive, PNC assembly inh -100, Tau fluor counter inactive, Tau FP inhib inactive and Tau ThT inhib inactive.
COc1ccc(C(=O)C2C3C4COC(O4)C(=O)C3C3C=Cc4ccccc4N32)c(OC)c1 (stereo not given) was read as TexasRed fluor 22µM[fluorescent], TRb SRC2 PPI 7.1µM, Tau fluor counter 20µM[fluorescent], Tau FP inhib 11µM and Tau ThT inhib 20µM.
CCOc1ccc(/C=C/C(=O)Nc2sc3c(c2C(=O)OC)C(C(=O)OC)CC3)cc1 (stereo not given) was read as TexasRed fluor inactive, TRb SRC2 PPI inactive, Tau fluor counter inconclusive, Tau FP inhib inconclusive and Tau ThT inhib 3.16µM.
CC1(C)c2ccccc2N(CC(N)=O)C12C=Cc1ccccc1O2 (stereo not given) was read as TexasRed fluor inactive, TRb SRC2 PPI inactive, Tau fluor counter inactive, Tau FP inhib inactive and Tau ThT inhib inactive.
For COc1ccccc1N1CCN(S(=O)(=O)c2ccc3nc(-c4ccccc4)[nH]c3c2)CC1 the results were TexasRed fluor inactive, TRb SRC2 PPI inactive, PNC assembly inh -113.4, Tau fluor counter inconclusive, Tau FP inhib 22.4µM and Tau ThT inhib inactive.
Screening Cc1ccc(NC2=C/C(=N/S(=O)(=O)c3cccs3)c3ccccc3C2=O)cc1 returned TexasRed fluor inactive, TRb SRC2 PPI inactive, PNC assembly inh -101, Tau fluor counter 8.9µM[quencher], Tau FP inhib inactive and Tau ThT inhib inconclusive.
For CCO[C@@H]1OC(C(N)=O)=C[C@H](c2ccccc2)[C@H]1CCCO the results were TexasRed fluor inactive, TRb SRC2 PPI inactive, Tau fluor counter inactive, Tau FP inhib inactive and Tau ThT inhib inactive.
Cc1cccc(C)c1NC(=O)N1CCN(c2nc3ccccc3s2)CC1 was read as TexasRed fluor inactive, TRb SRC2 PPI inactive, PNC assembly inh inconclusive, Tau fluor counter inactive, Tau FP inhib inactive and Tau ThT inhib inactive.
For CCCn1c(C(O)c2ccc3c(c2)OCO3)nc2ccccc21 (stereo not given) the results were TexasRed fluor inactive, TRb SRC2 PPI inactive, PNC assembly inh -100, Tau fluor counter inactive, Tau FP inhib inactive and Tau ThT inhib inactive.
Screening CC(=O)N1CCCc2cc(S(=O)(=O)NCCC3=CCCCC3)ccc21 returned TexasRed fluor inactive, TRb SRC2 PPI inactive, PNC assembly inh -86, Tau fluor counter inactive, Tau FP inhib inactive and Tau ThT inhib inactive.
`NS(=O)(=O)c1ccc(Sc2nc3ccccc3s2)c([N+](=O)[O-])c1` gave TexasRed fluor inactive, TRb SRC2 PPI inactive, Tau fluor counter inconclusive and Tau FP inhib inactive.
`COCCNC(=O)c1ccc(-n2c(-c3ccccc3)cc3c2CCC(C)C3)cc1` (stereo not given) gave TexasRed fluor inactive, TRb SRC2 PPI inactive, Tau fluor counter inconclusive, Tau FP inhib inactive and Tau ThT inhib inactive.
Screening Cc1ccc(-c2nc3ncccn3c2Nc2ccc3c(c2)OCCO3)o1 returned TexasRed fluor inactive, TRb SRC2 PPI inactive, PNC assembly inh inactive, Tau fluor counter inactive, Tau FP inhib inactive and Tau ThT inhib inconclusive.

Compound activity deposited in PubChem by National Center for Advancing Translational Sciences (NCATS).
